Screen size: about 5,500 compounds; about 2,000 (36%) were called active. About 18% were inconclusive and are not listed. Rule as the data show it: active = normalized growth mostly below about 0.91 (no sharp cut-off); inconclusive = no clear call, values can overlap the other calls; inactive = mostly above about 0.92. Some of the results follow.
Experiment: chemical genetic growth profiling, strain panel (AID 1159580);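 also: tested at 20 µM; growth read once vehicle control cultures reached saturation at 30 °C; 1 = growth at the plate median or of vehicle wells; lower values mean less growth of the strain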
Settings: S. cerevisiae deletion strains, growth OD

Measured: normalized growth

O=Nc1ccc2oc(=O)ccc2c1
inactive: locus YAL013W, strain DEP1, active compounds read low 0.945 | locus YAL040C, strain CLN3, active compounds read low 0.985 | locus YCL061C, strain MRC1 (second series), active compounds read low 0.973 | locus YDR363W, strain ESC2, active compounds read low 0.917 | locus YER002W, strain NOP16, active compounds read low 1.01 | locus YGR078C, strain PAC10, active compounds read low 0.98 | locus YMR263W, strain SAP30, active compounds read low 0.989 | locus YNL175C, strain NOP13, active compounds read low 0.994 | locus YNL197C, strain WHI3, active compounds read low 0.989 | locus YNL224C, strain SQS1, active compounds read low 0.995 | locus YNL322C, strain KRE1, active compounds read low 1 | locus YOR083W, strain WHI5 (second series), active compounds read low 0.906 | locus YPL055C, strain LGE1, active compounds read low 0.896 | locus YPL241C, strain CIN2, active compounds read low 0.999
active: locus YGR229C, strain SMI1, active compounds read low 0.846

Source: PubChem BioAssay AID1159580 (chemical genetic matrix, 2015)
